MOR-DOR ag: OPRM1-OPRD1 heterodimerization agonism | activation, % at 9.3 µM | P35372+P41143 | 340,000 compounds, 0.3% hits | cells, luminescence; in the data active = activation above about 18%
Target sequence (P35372 whole entry, looked up): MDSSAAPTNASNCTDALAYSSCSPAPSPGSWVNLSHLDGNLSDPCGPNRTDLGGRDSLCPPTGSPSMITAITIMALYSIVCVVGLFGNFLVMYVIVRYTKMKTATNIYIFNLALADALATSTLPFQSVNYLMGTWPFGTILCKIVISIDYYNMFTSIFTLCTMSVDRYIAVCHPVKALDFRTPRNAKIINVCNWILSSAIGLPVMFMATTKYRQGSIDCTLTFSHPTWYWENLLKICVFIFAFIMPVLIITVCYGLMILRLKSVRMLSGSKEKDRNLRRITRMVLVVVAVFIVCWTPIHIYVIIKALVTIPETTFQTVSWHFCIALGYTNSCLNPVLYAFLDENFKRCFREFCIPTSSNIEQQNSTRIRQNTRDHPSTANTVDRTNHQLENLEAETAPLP
Target sequence (P41143 whole entry, looked up): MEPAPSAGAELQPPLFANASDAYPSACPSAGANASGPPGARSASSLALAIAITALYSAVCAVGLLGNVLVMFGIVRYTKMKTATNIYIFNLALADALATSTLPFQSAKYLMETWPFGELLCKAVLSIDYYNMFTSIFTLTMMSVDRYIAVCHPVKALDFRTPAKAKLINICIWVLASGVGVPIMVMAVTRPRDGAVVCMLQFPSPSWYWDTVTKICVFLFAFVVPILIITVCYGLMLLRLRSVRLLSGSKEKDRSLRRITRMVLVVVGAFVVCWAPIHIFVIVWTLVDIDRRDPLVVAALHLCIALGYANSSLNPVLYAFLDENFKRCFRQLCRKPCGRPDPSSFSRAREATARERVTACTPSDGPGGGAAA
MOR-DOR inv ag: inverse agonists of human mu-delta opioid receptor heterodimerization | 340,000 compounds, 0.21% hits | P35372+P41143 | cell-based MOR-DOR heterodimer luminescence, inverse agonism | inhibition, % at 9.3 µM; in the data active = inhibition above about 22%, passing the limit was not always enough
HTR5A ag ctr: counter-screen for OPRM1-OPRD1 agonists: human HTR5A agonism | HTR5A agonist assay, luminescence, cell-based | activation, % at 9.3 µM | 340,000 compounds, 0.61% hits | AID 504692; in the data active = activation mostly above about 9.5%, no sharp cut-off; inactive = mostly below about 7.6%
MsrA act: activators of bovine methionine sulfoxide reductase A. purified bovine MsrA, absorbance read-out. 360,000 compounds, 0.3% hits. activation, % at 10.6 µM; in the data active = activation above about 7.5%
MsrA inhibitor: inhibits bovine methionine sulfoxide reductase A; purified bovine MsrA, absorbance read-out; inhibition, % at 15.5 µM; 360,000 compounds, 0.75% hits; AID 651718; in the data active = inhibition above about 4.5%
HTR5A inv ctr: HTR5A inverse agonism, opioid heterodimer counter-screen; P47898; 340,000 compounds, 0.083% hits; HTR5A cell line, luminescence; inhibition, % at 9.3 µM; in the data active = inhibition mostly above about 23%, no sharp cut-off; inactive = mostly below about 18%
MsrA activ conf: bovine methionine sulfoxide reductase A activation confirmed | shares compounds with MsrA act | purified bovine MsrA, absorbance read-out | activation, % at 10.6 µM | 1,000 compounds, 12% hits; in the data active = activation above about 4%;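 note: enzyme coupled to thioredoxin and thioredoxin reductase with NADPH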
Of the large screens only hits and unclear results are named; the others gave an inactive call (follow-up assays come after a bar, where shown). Only some compounds are listed: those with a hit (about 1.9% of all), similar ones and a draw of the others.

CCC(C)NC(=O)CCn1c(-c2ccccc2)cc(C(C)=O)c1C (stereo not given)	none
Cn1nnnc1SCC(=O)N1CCc2ccccc21	MsrA act 17 | MsrA activ conf inactive
COc1ccc(C)cc1NC(=O)CN1CCN(S(=O)(=O)c2ccc(Cl)cc2)CC1	none
CCOC(=O)/C(C#N)=C/c1c(N2CCN(Cc3ccc4c(c3)OCO4)CC2)nc2c(C)cccn2c1=O	none (no result: MOR-DOR ag, MOR-DOR inv ag, HTR5A ag ctr, HTR5A inv ctr)
CC1=C(C(=O)Nc2cc(C)ccc2C)C(c2cccs2)NC(=S)N1 (stereo not given)	MsrA act 8.2 | MsrA activ conf inactive
CCN(CC)C1=N/C(=C\c2ccc(OC)cc2)C(=O)N1c1ccccc1	MsrA act 20 | MsrA activ conf inactive
O=C(Nc1ccncc1)c1cc(C2CCCCN2C(=O)CCCc2ccccc2)on1 (stereo not given)	none (no result: MOR-DOR ag, MOR-DOR inv ag, HTR5A ag ctr, HTR5A inv ctr)
Cc1ccccc1Nc1nc(N)nc(COC(=O)[C@@H](NC(=O)c2ccccc2Cl)C(C)C)n1	MsrA act 8.1 | MsrA activ conf inactive
Cc1ccc(C2(C)NC(=O)N(CC(=O)Nc3ccc4c(c3)OCO4)C2=O)cc1 (stereo not given)	MsrA act 11 | MsrA activ conf inactive
COc1ccc(CC(=O)N2CCCc3ccccc32)cc1OC	MsrA act 9.6 | MsrA activ conf inactive
CCNC(=S)N/N=C/c1ccc(-c2ccccc2)o1	none
O=C(NCC1COc2ccccc2O1)C1CCC(CNc2c(N3CCCCC3)c(=O)c2=O)CC1 (stereo not given)	MsrA act 8.9 | MsrA activ conf inactive
CCOCCCNC(=O)CS(=O)(=O)Cc1nc(-c2cccc(OC)c2)oc1C	none
C[C@H](O)[C@@H]1C(=O)N2CCc3c([nH]c4cccc(-c5ccccc5)c34)[C@@H]2C[C@@H]1N(C)CC1CCCCC1	none (no result: MOR-DOR ag, MOR-DOR inv ag, HTR5A ag ctr, MsrA act, HTR5A inv ctr)
CC1(C)NC(=O)N(c2ccccc2Cl)C1(C)NO (stereo not given)	MsrA act 11 | MsrA activ conf inactive
CCN(CC)CCCNC(=O)c1csc(Nc2cccc3ccccc23)n1	MsrA act 8.1 | MsrA activ conf inactive
COc1ccc2oc(=O)c(C(=O)NCCc3ccc(OC)c(OC)c3)cc2c1	MsrA act 7.7 | MsrA activ conf inactive
CC(C)N=C(NC#N)SCC(=O)NC(C)(C)C	none
N#Cc1cn(CC(=O)N2CCCc3ccccc32)c2ccccc12	MsrA act 8.1 | MsrA activ conf inactive
COC(=O)C1=C(C)N(C)C(=NCc2ccc(OC)cc2)NC1c1ccccc1 (stereo not given)	none (no result: MOR-DOR ag, MOR-DOR inv ag, HTR5A ag ctr, MsrA act, HTR5A inv ctr)
COC(=O)[C@]12C[C@H](CC(=O)N3CCN(C(=O)C4CC4)CC3)C(=O)N(Cc3ccccc3)C1=C[C@H](C(C)C)O[C@@H]2C1CC1	none (no result: MOR-DOR ag, MOR-DOR inv ag, HTR5A ag ctr, MsrA act, HTR5A inv ctr)
CCCC/C(O)=C1\C(=O)CC(C)(C)CC1=Nc1ccccc1OC	MsrA act 8.7 | MsrA activ conf inactive
O=C(O)c1ccccc1NS(=O)(=O)c1cccc(-n2sc3ccccc3c2=O)c1	MsrA act 7.7 | MsrA activ conf inactive
Cc1ccc(-c2nnn(CC(=O)N(CC3CCCO3)C(C(=O)NC3CCCC3)c3ccc(F)cc3)n2)o1 (stereo not given)	none
Cn1cc(/C=C/C(=O)c2ccccc2)c2ccccc21	MsrA act 9.1 | MsrA activ conf inactive
Cc1[nH]ccc(=O)c1OCc1c(Cl)cccc1Cl	none
FC(F)(F)c1cccc(-c2nc3nc(Cl)c(Cl)nc3[nH]2)c1	MsrA act 12 (no result: MsrA inhibitor) | MsrA activ conf inactive
CCCN1CCN(C(=O)c2noc3c2COc2ccc(C)cc2-3)CC1	MsrA act 8.0 | MsrA activ conf inactive
CCOC(=O)c1cnc2c(ccc3ccccc32)c1Cl	none
COc1ccc(C(=O)NCC2CCN(C(=O)C(=O)c3cc4ccccc4o3)CC2)c(OC)c1	none (no result: MOR-DOR ag, MOR-DOR inv ag, HTR5A ag ctr, MsrA act, HTR5A inv ctr)
C=CCOc1ccc(Oc2cc(C)nc(SC)n2)nn1	MsrA act 13 | MsrA activ conf inactive
CCn1c(=O)cc(OCC(=O)O)c2ccccc21	MsrA act 14 | MsrA activ conf inactive
CC(C)[C@H](NC(=O)c1ccccc1)C(=O)OCc1nc2scc(-c3ccccc3)c2c(=O)[nH]1	MsrA act 13 | MsrA activ conf 6.3
c1cc2c(cc1-c1[nH]ncc1CN1C[C@H]3CC[C@H]1C3)OCO2	MsrA act 12 | MsrA activ conf inactive
Cc1ccccc1Nc1nc(N)nc(C)c1Br	none
CCO[C@H]1OC(C(=O)NC2CC2)=C[C@@H](c2c[nH]c3ccccc23)[C@@H]1CCCO	MsrA act 8.4 | MsrA activ conf inactive
COc1cccc(-c2cc3nc(NCCN4CCCC4)n(C)c(=O)c3s2)c1	MsrA act 12 (no result: MOR-DOR ag, MOR-DOR inv ag, HTR5A ag ctr, HTR5A inv ctr) | MsrA activ conf inactive
CCCCN(C(=O)c1cc(Cl)nc2ccccc12)c1c(N)n(Cc2ccccc2)c(=O)[nH]c1=O	MsrA act 12 | MsrA activ conf inactive
Cc1ccccc1-c1ccc2c(c1)[C@@H]1C[C@H]3[C@@H](CN1CC2)[C@H](C)ON3C	none (no result: MOR-DOR ag, MOR-DOR inv ag, HTR5A ag ctr, MsrA act, HTR5A inv ctr)
C#CCN1C(=O)[C@]2(OCCC=C[C@H]2C)c2ccccc21	none (no result: MOR-DOR ag, MOR-DOR inv ag, HTR5A ag ctr, MsrA act, HTR5A inv ctr)
COc1ccccc1-c1ccc(OCCCN2CCC(C(O)(c3ccccc3)c3ccccc3)CC2)cc1	none (no result: MOR-DOR ag, MOR-DOR inv ag, HTR5A ag ctr, MsrA act, HTR5A inv ctr)
CCCCNC(=O)c1nc(C2CCN(S(=O)(=O)c3c(OC)cccc3OC)CC2)oc1-c1ccccc1	none (no result: MOR-DOR ag, MOR-DOR inv ag, HTR5A ag ctr, MsrA act, HTR5A inv ctr)
CCCCOCCCNC(=O)C[C@H]1C[C@@]2(C(=O)OC)C(=C[C@H](C(C)(C)C)O[C@@H]2C)N(Cc2ccc3c(c2)OCO3)C1=O	none (no result: MOR-DOR ag, MOR-DOR inv ag, HTR5A ag ctr, MsrA act, HTR5A inv ctr)
Cn1c(NCCN2CCCC2)nc2cc(-c3ccccc3)sc2c1=O	none (no result: MOR-DOR ag, MOR-DOR inv ag, HTR5A ag ctr, HTR5A inv ctr)
CSC1=NCCN1S(=O)(=O)c1ccc(NC(C)=O)cc1	MsrA act 21 | MsrA activ conf inactive
COc1cccc(C(CC2=CCCCC2)NC(=O)C(F)(F)F)c1 (stereo not given)	none (no result: MOR-DOR ag, MOR-DOR inv ag, HTR5A ag ctr, MsrA act, HTR5A inv ctr)
Cc1cccc(OCCC(=O)OC(C)C(=O)Nc2ccc(Cl)cn2)c1 (stereo not given)	MsrA act 15 | MsrA activ conf inactive
Cc1ccc(C(=O)Nc2ccc(N3CCN(S(C)(=O)=O)CC3)cc2)cc1	none
CCOC(=O)C1(C)CCN1C(=O)COc1ccc(C(C)(C)C)cc1 (stereo not given)	MsrA act 8.2 (no result: MOR-DOR ag, MOR-DOR inv ag, HTR5A ag ctr, HTR5A inv ctr) | MsrA activ conf inactive
O=C(NCc1ccccc1)Nc1cccn(Cc2ccccc2Cl)c1=O	MsrA act 9.1 | MsrA activ conf inactive
NC(=O)[C@@H]1CCCN1C(=O)[C@H](CCc1ccccc1)NC(=O)[C@H]1O[C@@H](n2cnc3c(N)ncnc32)[C@H](O)[C@@H]1O	none (no result: MOR-DOR ag, MOR-DOR inv ag, HTR5A ag ctr, MsrA act, HTR5A inv ctr)
COCCCN=Cc1c(C)[nH]n(-c2ccc(Br)c(C)c2)c1=O	MsrA act 9.3 | MsrA activ conf inactive
Cc1cccc(C)c1NC(=O)CN(C)C(=O)CCc1nc2sc3c(c2c(=O)[nH]1)CCCC3	MsrA act 8.8 | MsrA activ conf inactive
Cc1nn(CC(=O)NCCCN2CCOCC2)c(C)c1[N+](=O)[O-]	MsrA act 14 | MsrA activ conf inactive
